This is an account of results in PubChem BioAssay.

SMILES strings stand for the structures. The source made the active and inactive calls.

Assay [1] in a line: optical density shifts of acrAB sulA E. coli – strain DRC41, OD650, 48 h, E. coli filamentation inducer project, primary screen (AID 1152).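 Further: E. coli MC1000 strain DRC41 lacking acrAB efflux pump and sulA.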 The following applies: higher = more signal, called active from +8 up or from −8 down.
Assay [2] in a line: probe aLefty1 binding on compound microarray – biochemical, small-molecule microarray, 635/667 nm fluorescence, primary screen (AID 1153).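 Further: score merges spot fluorescence with signal-to-noise ratio from the scanned slide images.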 The following applies: higher = more signal.
Assay [3] can be described thus: plasmodial surface anion channel blockers, osmotic lysis – cell-based, P. falciparum Indochina, OD700, 1 h, primary screen (AID 1154). The following applies: P. falciparum Indochina infected RBC osmotic lysis, higher = more signal, called active from +8 up or from −8 down.
A short description of assay [4]: plasmodial surface anion channel blockers, osmotic lysis – cell-based, P. falciparum Indochina, OD700, 2 h, primary screen (AID 1155).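 Further: lysis reports solute entry through the parasite surface anion channel PSAC.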 Particulars: P. falciparum Indochina infected erythrocytes, higher = more signal, called active from +8 up or from −8 down.
The nature of assay [5]: changes in parasitized red cell lysis, either direction – P. falciparum Indochina, OD700, 3 h, PSAC antagonist project, primary screen (AID 1156). Particulars: P. falciparum-infected erythrocytes, osmotic lysis, higher = more signal, called active from +8 up or from −8 down.
Assay [6] in a line: plasmodial surface anion channel blockers, osmotic lysis – cell-based, P. falciparum Indochina, OD700, 18 h, primary screen (AID 1157). The following applies: P. falciparum Indochina infected erythrocytes, osmotic lysis OD700, 18 h; higher = more signal, called active from +8 up or from −8 down.
A short description of assay [7]: S6 kinase pathway phospho-S6 level changes – cell-based, A549, cytoblot, luminescence, serum-stimulated, primary screen (AID 1158).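 Further: serum-stimulated A549 lung adenocarcinoma cells; signal is phosphorylated S6 detected by cytoblot immunostaining with HRP secondary.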 Particulars: 5 h, higher = more signal.
In assay [8] the target is NADPH oxidase 2 (Homo sapiens) (UniProt P04839). The assay is described as follows: compounds shifting NOX2 Amplex Red fluorescence – cell-based, HEK293-NOX2, PMA-stimulated, NOX inhibitor project, primary screen (AID 1159). Further: test concentration not given here. Particulars: 45 min, higher = more signal, called active from +8 up or from −8 down.
Sequence of NADPH oxidase 2 (Homo sapiens) (P04839 whole entry, looked up): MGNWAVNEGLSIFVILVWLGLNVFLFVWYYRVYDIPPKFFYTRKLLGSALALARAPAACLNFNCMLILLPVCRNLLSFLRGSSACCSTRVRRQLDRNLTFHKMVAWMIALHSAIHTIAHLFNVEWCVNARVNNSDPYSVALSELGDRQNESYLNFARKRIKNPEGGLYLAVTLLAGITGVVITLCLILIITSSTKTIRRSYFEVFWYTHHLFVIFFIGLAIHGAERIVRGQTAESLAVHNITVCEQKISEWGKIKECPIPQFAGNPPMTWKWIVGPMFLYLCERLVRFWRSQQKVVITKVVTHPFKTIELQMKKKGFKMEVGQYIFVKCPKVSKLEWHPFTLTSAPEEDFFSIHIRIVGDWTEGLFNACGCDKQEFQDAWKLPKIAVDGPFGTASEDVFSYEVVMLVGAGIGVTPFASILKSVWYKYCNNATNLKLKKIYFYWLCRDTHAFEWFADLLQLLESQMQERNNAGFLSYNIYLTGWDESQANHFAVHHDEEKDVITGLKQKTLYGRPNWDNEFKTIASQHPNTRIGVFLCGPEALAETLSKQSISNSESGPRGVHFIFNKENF
Assay [9] addresses NADPH oxidase 4 (Homo sapiens) (UniProt Q9NPH5). Briefly: compounds shifting NOX4 Amplex Red fluorescence – cell-based, HEK293-NOX4, tetracycline-induced, NOX inhibitor project, primary screen (AID 1160). The following applies: HEK293-NOX4, Amplex Red H2O2 fluorescence, 45 min; higher = more signal, called active from +8 up or from −8 down.
For assay [10], the target named is NADPH oxidase 5 (Homo sapiens) (UniProt Q96PH1). Briefly: compounds shifting NOX5 Amplex Red fluorescence – cell-based, HEK293-NOX5, NOX inhibitor project, primary screen (AID 1161). Particulars: HEK293-NOX5, ionomycin, 45 min, higher = more signal.
Sequence of NADPH oxidase 5 (Homo sapiens) (Q96PH1 whole entry, looked up): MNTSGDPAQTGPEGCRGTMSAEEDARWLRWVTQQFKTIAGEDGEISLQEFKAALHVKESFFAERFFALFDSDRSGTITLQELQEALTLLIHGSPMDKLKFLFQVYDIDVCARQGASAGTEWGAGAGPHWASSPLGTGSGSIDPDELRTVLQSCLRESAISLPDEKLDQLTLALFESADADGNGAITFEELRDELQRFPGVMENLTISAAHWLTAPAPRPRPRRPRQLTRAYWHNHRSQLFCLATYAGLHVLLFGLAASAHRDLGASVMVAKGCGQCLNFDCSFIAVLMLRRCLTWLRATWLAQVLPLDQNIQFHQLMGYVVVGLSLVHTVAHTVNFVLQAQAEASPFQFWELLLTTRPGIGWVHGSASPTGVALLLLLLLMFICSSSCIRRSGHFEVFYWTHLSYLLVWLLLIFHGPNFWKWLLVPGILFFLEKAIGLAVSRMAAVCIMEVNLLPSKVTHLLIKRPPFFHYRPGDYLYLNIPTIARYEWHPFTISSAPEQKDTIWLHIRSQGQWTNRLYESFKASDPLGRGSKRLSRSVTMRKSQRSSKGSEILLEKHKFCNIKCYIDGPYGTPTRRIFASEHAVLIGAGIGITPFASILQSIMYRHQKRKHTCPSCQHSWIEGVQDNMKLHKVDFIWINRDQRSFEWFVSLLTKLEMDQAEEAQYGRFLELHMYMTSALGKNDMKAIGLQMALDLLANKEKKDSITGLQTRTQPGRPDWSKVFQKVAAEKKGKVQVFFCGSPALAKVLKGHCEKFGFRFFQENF
Assay [11] in a line: compound effects on lung adenocarcinoma cell viability – A549, calcein-AM fluorescence, 48 h, basal, profiling panel (AID 1162). Further: test concentration not given here. Particulars: higher = more signal.
Assay [12] can be described thus: compound effects on differentiated 3T3-L1 adipocyte viability – cell-based, 3T3-L1 adipocytes, calcein-AM fluorescence, 48 h, basal, profiling panel (AID 1163). Further: test concentration not given here. The following applies: 3T3-L1 adipocytes viability, higher = more signal.
The nature of assay [13]: compound effects on hepatocellular carcinoma cell viability – HepG2, calcein-AM fluorescence, 48 h, basal, profiling panel (AID 1164). Further: test concentration not given here. The following applies: higher = more signal.
The nature of assay [14]: compound effects on multiple myeloma cell viability – MM1S, calcein-AM fluorescence, 48 h, basal, profiling panel (AID 1165).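 Further: viability of MM1S multiple myeloma cells under basal unstimulated conditions; test concentration not given here.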 The following applies: higher = more signal.
Assay [15] can be described thus: calcein-AM signal in unstimulated myeloma cells – cell-based, calcein-AM fluorescence, 48 h, PK04 Diversity Set, profiling panel (AID 1166).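 Further: cells grown under basal conditions without added stimulus; test concentration not given here.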 The following applies: RPMI8226 myeloma viability, higher = more signal.
The nature of assay [16]: JC-1 mitochondrial signal, unstimulated HepG2 cells – cell-based, JC-1 fluorescence, 24 h, 100 nL compound, profiling panel (AID 1167). Further: test concentration not given here. The following applies: HepG2 mitochondrial potential, higher = more signal.
The nature of assay [17]: JC-1 mitochondrial signal, unstimulated adipocytes – cell-based, JC-1 fluorescence, 3T3-L1 adipocytes, 24 h, 100 nL compound, profiling panel (AID 1168). Further: test concentration not given here. The following applies: JC-1 mitochondrial fluorescence, higher = more signal, called active from +8 up or from −8 down.
The nature of assay [18]: JC-1 mitochondrial signal, unstimulated myeloma cells – cell-based, JC-1 fluorescence, RPMI8226, 24 h, 100 nL compound, profiling panel (AID 1169). Further: test concentration not given here. Particulars: JC-1 mitochondrial potential fluorescence, higher = more signal.
The nature of assay [19]: JC-1 mitochondrial signal, unstimulated MM1S myeloma – cell-based, JC-1 fluorescence, 24 h, 100 nL compound, profiling panel (AID 1170). Further: test concentration not given here. The following applies: MM1S mitochondrial potential, higher = more signal.
Assay [20] is described as follows: resazurin metabolic signal in A549 cells – cell-based, resazurin fluorescence, 24 h, PK04 Diversity Set, profiling panel (AID 1171). Further: test concentration not given here. Particulars: A549 viability, higher = more signal, called active from +8 up or from −8 down.

Sequence of NADPH oxidase 4 (Homo sapiens) (Q9NPH5 whole entry, looked up): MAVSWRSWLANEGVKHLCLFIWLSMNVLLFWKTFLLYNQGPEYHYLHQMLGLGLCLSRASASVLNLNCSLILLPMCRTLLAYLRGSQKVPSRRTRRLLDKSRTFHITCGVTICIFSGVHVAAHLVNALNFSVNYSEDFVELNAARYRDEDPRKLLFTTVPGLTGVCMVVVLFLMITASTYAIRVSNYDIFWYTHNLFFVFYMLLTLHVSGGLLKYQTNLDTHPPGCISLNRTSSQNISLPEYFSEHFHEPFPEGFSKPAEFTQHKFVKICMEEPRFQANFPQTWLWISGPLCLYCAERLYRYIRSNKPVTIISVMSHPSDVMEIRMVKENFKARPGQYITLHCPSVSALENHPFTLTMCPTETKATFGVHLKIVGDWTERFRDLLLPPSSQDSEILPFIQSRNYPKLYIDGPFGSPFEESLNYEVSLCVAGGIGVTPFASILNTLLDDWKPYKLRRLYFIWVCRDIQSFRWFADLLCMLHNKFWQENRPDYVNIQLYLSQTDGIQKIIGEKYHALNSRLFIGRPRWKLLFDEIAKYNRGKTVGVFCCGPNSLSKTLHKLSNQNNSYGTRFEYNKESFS

Turning to `CO[C@@H]1COC(=O)[C@@H]2CCCN2C(=O)CC=C[C@@H](C)[C@H](OC)COC(=O)[C@@H]2CCCN2C(=O)CC=C[C@H]1C`, the z-score was 1.11 (inactive) in assay [1]; -0.0896 (inactive) in assay [3]; 0.0184 (inactive) in assay [4]; 0.11 (inactive) in assay [5]; -0.113 (inactive) in assay [6]; 0.956 in [7]. Besides, the z-score was -0.353 (inactive) in [8]; 0.476 (inactive) in assay [9]; 0.606 in assay [10]; 0.798 in assay [11]; 0.185 in assay [12]; 1.21 in [13]. For the same molecule, the z-score in assay [14] was 0.283; in [15], 0.142; in assay [16], -0.123; in assay [17] it was 1.15 (inactive); in assay [18], -0.695; in assay [19] it was 2.22. Besides, the z-score in assay [20] was 1.82 (inactive). The composite z-score in assay [2] is -0.0984.

As for `CC[C@H]1C2=C3C(CC[C@H]4C(OC)OC[C@](C)([C@@H]34)N(C(=O)OC(C)(C)C)C2)C(CO)C1CO` (stereo not given in full), the z-score in assay [1] was -0.36 (inactive); in [3], -0.51 (inactive); in assay [4], -0.909 (inactive); in [5] it was -0.337 (inactive); in assay [6], -2.25 (inactive); in assay [7] it was 1.59. Moreover, the z-score in [8] was -0.108 (inactive); in assay [9], -0.269 (inactive); in [10], -2.77; in assay [11] it was -0.499; in [12], 0.561; in assay [13], 0.656. Moreover, the z-score is 1 in assay [14]; 0.586 in assay [15]; -0.528 in assay [16]; 0.0846 (inactive) in assay [17]; -0.38 in assay [18]; -1.26 in assay [19]. In assay [20], the z-score was -1.28 (inactive). The molecule also yielded a composite z-score in assay [2] of 0.631.

For `CO[C@H]1COC(=O)CC=C[C@H](C)[C@@H](OC)COC(=O)[C@H](Cc2ccccc2)NC(=O)CC=C[C@@H]1C`, the z-score was -0.76 (inactive) in assay [1]; -0.235 (inactive) in assay [3]; -0.912 (inactive) in assay [4]; 0.959 (inactive) in [5]; -2.2 (inactive) in [6]; 0.659 in assay [7]. Also, the z-score in [8] was 0.93 (inactive); in assay [9], -1.49 (inactive); in assay [10] it was 0.404; in assay [11], 0.0767; in [12] it was 1.57; in [13], 0.219. Moreover, the z-score was 0.196 in [14]; 0.988 in [15]; 0.566 in [16]; 0.746 (inactive) in assay [17]; -0.0213 in assay [18]; 1.14 in assay [19]. In assay [20], the z-score is 0.345 (inactive). Besides, the composite z-score in assay [2] is -0.183.

Take `CCN1C(C)=C(C(=O)OC)[C@@H](c2ccccc2)N2C(=O)[C@@]3(C(=O)OC)O[C@@]12[C@@H]1C(=O)N(c2ccccc2)C(=O)[C@@H]13`: the z-score was 0.325 (inactive) in assay [1]; 0.69 (inactive) in assay [3]; -0.39 (inactive) in assay [4]; 0.0305 (inactive) in assay [5]; -1.08 (inactive) in assay [6]; 0.422 in assay [7]. The z-score in assay [8] is -0.816 (inactive); in [9], 0.267 (inactive); in assay [10], -0.283; in [11], 0.0365; in [12] it was 1.67; in assay [13], -0.805. Besides, the z-score in assay [14] is 0.871; in assay [15], -0.892; in assay [16], 0.564; in assay [17], 1.17 (inactive); in assay [18], 1.22; in assay [19] it was 0.0907. In [20], the z-score was 0.677 (inactive). In addition, the composite z-score in [2] came to 0.0166.

Take `O=C(N1CCCCC1)[C@@]1(CCS(=O)(=O)c2ccccc2)N=C(c2ccc(OCCCO)cc2)O[C@H]1c1ccccc1`: the z-score is 0.646 (inactive) in assay [1]; 30.1 (active) in assay [3]; 24.2 (active) in assay [4]; 2.17 (inactive) in [5]; 4.24 (inactive) in [6]; 2.24 in [7]. Moreover, the z-score in [8] was -4.27 (inactive); in assay [9], 0.156 (inactive); in assay [10] it was -4.84; in [11], -1.35; in assay [12], 1; in [13] it was -1.12. The z-score in [14] is -2.25; in assay [15], -3.55; in assay [16], 2; in [17], -0.751 (inactive); in assay [18] it was -0.72; in [19], -2.09. The z-score in [20] was -0.908 (inactive). The same molecule showed a composite z-score in assay [2] of 0.347.

Turning to `Cc1ccc([C@@H]2CC=C(C(=O)O)[C@H](c3ccccc3)N2S(=O)(=O)c2ccc(C)cc2)cc1`, the z-score in [1] was -1.17 (inactive); in assay [3], 1.83 (inactive); in [4] it was 0.929 (inactive); in assay [5] it was 0.692 (inactive); in assay [6], 0.708 (inactive); in assay [7], -0.256. Also, the z-score in assay [8] was 0.489 (inactive); in [9], -1.2 (inactive); in assay [10] it was -0.96; in assay [11], -0.612; in assay [12], 0.557; in [13] it was -0.825. The z-score in assay [14] was -0.251; in assay [15], -2.2; in assay [16], -0.957; in assay [17], 0.289 (inactive); in [18], -0.373; in [19] it was 0.511. Further, the z-score in assay [20] was -0.997 (inactive). The molecule also gave a composite z-score in [2] of 1.

Regarding `CC(C)(C)OC(=O)CC[C@]1(C(=O)NCCN2CCOCC2)N=C(c2ccc(OCCCO)cc2)O[C@H]1c1ccccc1CN=[N+]=[N-]`, the z-score in assay [1] was 1.66 (inactive); in assay [3] it was 9.62 (active); in assay [4], 0.121 (inactive); in assay [5] it was 0.434 (inactive); in assay [6], -1.81 (inactive); in assay [7] it was 1.04. Also, the z-score in [8] was 1.06 (inactive); in assay [9], 0.755 (inactive); in [10], 0.699; in assay [11] it was 0.327; in [12], 1.13; in assay [13], 0.0133. The z-score was 1.31 in assay [14]; -0.722 in assay [15]; -0.131 in [16]; 0.289 (inactive) in [17]; -0.0354 in [18]; 0.671 in [19]. Also, the z-score in [20] is 0.619 (inactive). In addition, in assay [2], the composite z-score is -0.0162.

For the molecule `COCC(=C=CC[C@H](O)c1ccc(OCCO)cc1)C[C@H](O)c1ccccn1`, the z-score in assay [1] is 1.36 (inactive); in assay [3], 8.89 (active); in assay [4] it was 0.989 (inactive); in [5], 0.938 (inactive); in assay [6], 0.48 (inactive); in assay [7], -0.324. Besides, the z-score in assay [8] is 2.36 (inactive); in [9], 1.71 (inactive); in assay [10], 1.32; in assay [11], 0.905; in assay [12], -0.518; in assay [13], 0.0126. Further, the z-score in assay [14] is 0.682; in [15], 0.237; in assay [16] it was 1.79; in [17], 1.09 (inactive); in assay [18], -0.145; in assay [19], -0.116. Moreover, in assay [20], the z-score is 1.02 (inactive). Moreover, the composite z-score in [2] was -0.194.
